In PubChem BioAssay AID1159580 (chemical genetic matrix, 2015):
Several values for one entry are separate records, joined by “and”; a condition that tells them apart may be missing. Identical values can stand only once. In all, about 5,500 compounds went through this assay and about 2,000 (36%) were called active. Another 18% or so got no clear call; they are omitted. No stated cut-off is given here; in the data, active means normalized growth mostly below about 0.91 (no sharp cut-off); inconclusive means no clear call, values can overlap the other calls; inactive means mostly above about 0.92. Some of the results follow.

Assay: chemical genetic growth profiling, strain panel (AID 1159580);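 further: tested at 20 µM; growth read once vehicle control cultures reached saturation at 30 °C; 1 = growth at the plate median or of vehicle wells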
Details: S. cerevisiae deletion strains, growth OD

Measured: normalized growth

O=[N+]([O-])c1cc([As](=O)(O)O)ccc1O
inactive: locus YAL013W, strain DEP1, stronger effect = lower value 0.987 | locus YAL021C, strain ccr4, stronger effect = lower value 0.965 | locus YAL026C, strain drs2, stronger effect = lower value 0.975 | locus YAL030W, strain snc1, stronger effect = lower value 0.971 | locus YBL061C, strain skt5, stronger effect = lower value 0.979 | locus YBR009C, strain hhf1, stronger effect = lower value 0.975 | locus YBR021W, strain FUR4, stronger effect = lower value 1.01 | locus YBR023C, strain chs3, stronger effect = lower value 0.986 | locus YBR171W, strain sec66, stronger effect = lower value 0.946 | locus YBR229C, strain ROT2, stronger effect = lower value 1 | locus YBR231C, strain swc5, stronger effect = lower value 0.946 | locus YBR279W, strain paf1, stronger effect = lower value 0.963 | locus YCL011C, strain gbp2, stronger effect = lower value 0.991 | locus YCL016C, strain dcc1, stronger effect = lower value 0.99 | locus YCL029C, strain bik1, stronger effect = lower value 0.914 | locus YCL069W, strain vba3, stronger effect = lower value 0.967 | locus YCR088W, strain abp1, stronger effect = lower value 0.975 | locus YDL005C, strain med2, stronger effect = lower value 0.972 | locus YDL035C, strain GPR1, stronger effect = lower value 1 | locus YDL040C, strain nat1, stronger effect = lower value 0.958 | locus YDL074C, strain BRE1, stronger effect = lower value 0.977 | locus YDL101C, strain DUN1, stronger effect = lower value 1 | locus YDL134C, strain PPH21, stronger effect = lower value 0.989 | locus YDL185W, strain tfp1, stronger effect = lower value 0.978 | locus YDR001C, strain nth1, stronger effect = lower value 0.967 | locus YDR069C, strain doa4, stronger effect = lower value 0.945 | locus YDR137W, strain rgp1, stronger effect = lower value 0.984 | locus YDR150W, strain NUM1, stronger effect = lower value 0.987 | locus YDR159W, strain sac3, stronger effect = lower value 0.978 | locus YDR162C, strain NBP2, stronger effect = lower value 0.962 | locus YDR195W, strain ref2 0.898 | locus YDR297W, strain sur2, stronger effect = lower value 0.971 | locus YDR334W, strain swr1, stronger effect = lower value 0.958 | locus YDR335W, strain msn5, stronger effect = lower value 0.972 | locus YDR392W, strain spt3, stronger effect = lower value 0.989 | locus YEL003W, strain gim4, stronger effect = lower value 0.963 | locus YEL037C, strain rad23, stronger effect = lower value 0.953 | locus YEL061C, strain CIN8 (second series), stronger effect = lower value 0.971 | locus YEL061C, strain CIN8, stronger effect = lower value 0.993 | locus YER015W, strain faa2, stronger effect = lower value 0.958 | locus YER016W, strain bim1, stronger effect = lower value 0.997 | locus YER111C, strain swi4, stronger effect = lower value 0.949 | locus YER155C, strain BEM2 (second series), stronger effect = lower value 0.953 | locus YER155C, strain BEM2, stronger effect = lower value 0.998 | locus YER167W, strain BCK2, stronger effect = lower value 1.02 | locus YFR010W, strain ubp6, stronger effect = lower value 0.949 | locus YGL167C, strain pmr1, stronger effect = lower value 0.971 | locus YGL173C, strain kem1, stronger effect = lower value 0.964 | locus YGL227W, strain vid30, stronger effect = lower value 0.964 | locus YGL240W, strain doc1, stronger effect = lower value 0.946 | locus YGL248W, strain PDE1, stronger effect = lower value 0.992 | locus YGL253W, strain hxk2, stronger effect = lower value 0.963 | locus YGR078C, strain PAC10, stronger effect = lower value 0.958 | locus YGR229C, strain SMI1, stronger effect = lower value 0.981 | locus YHR013C, strain ard1, stronger effect = lower value 0.986 | locus YHR027C, strain rpn1, stronger effect = lower value 0.972 | locus YHR030C, strain SLT2, stronger effect = lower value 0.998 and 1.06 | locus YHR079C, strain IRE1, stronger effect = lower value 1.09 | locus YHR129C, strain ARP1, stronger effect = lower value 0.999 | locus YHR142W, strain chs7, stronger effect = lower value 0.968 | locus YIL066C, strain RNR3, stronger effect = lower value 1.04 | locus YIL073C, strain SPO22, stronger effect = lower value 1.06 | locus YJL092W, strain hpr5, stronger effect = lower value 0.969 | locus YJL095W, strain BCK1 (second series), stronger effect = lower value 0.966 | locus YJL095W, strain BCK1, stronger effect = lower value 0.999 and 1.02 | locus YJL115W, strain asf1, stronger effect = lower value 0.962 | locus YJL129C, strain trk1, stronger effect = lower value 0.936 | locus YJL134W, strain LCB3, stronger effect = lower value 0.991 | locus YJL154C, strain vps35, stronger effect = lower value 0.945 | locus YJL164C, strain tpk1, stronger effect = lower value 1 | locus YJL166W, strain qcr8, stronger effect = lower value 0.977 | locus YJL187C, strain SWE1 (second series), stronger effect = lower value 1 | locus YJL187C, strain SWE1, stronger effect = lower value 0.964 | locus YJR043C, strain POL32, stronger effect = lower value 1.02 | locus YJR066W, strain TOR1, stronger effect = lower value 0.989
active: locus YDL192W, strain arf1, stronger effect = lower value 0.214 | locus YDR101C, strain arx1, stronger effect = lower value 0.759 | locus YDR318W, strain mcm21, stronger effect = lower value 0.0896 | locus YDR388W, stronger effect = lower value 0.112 | locus YDR502C, strain sam2, stronger effect = lower value 0.247 | locus YER110C, stronger effect = lower value 0.566 | locus YGL078C, strain dbp3, stronger effect = lower value 0.406 | locus YGL086W, strain mad1, stronger effect = lower value 0.0902 | locus YGR135W, strain pre9, stronger effect = lower value 0.089 | locus YGR252W, strain gcn5, stronger effect = lower value 0.255 | locus YHR079C, strain IRE1 (second series), stronger effect = lower value 0.791 | locus YHR094C, strain hxt1, stronger effect = lower value 0.25 | locus YHR200W, strain rpn10, stronger effect = lower value 0.26 | locus YIL125W, strain kgd1, stronger effect = lower value 0.521 | locus YIR030C, strain dcg1, stronger effect = lower value 0.629 | locus YJL168C, strain set2, stronger effect = lower value 0.453
